Test results from PubChem BioAssay (NCI).
Values joined by “and” are separate entries in the source; they are usually repeats but may differ in a detail not shown here. Identical values can stand only once. This is part of a sample that, as a whole, favours compounds with a hit. Of some 83,000 tested, about 20% had one in any assay.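 In brief: 96-well plates, 48 h treatment, single concentration, percent growth endpoint.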 Active and inactive are the calls of the source. The calls were made as follows: active = growth percent below 10; inactive = the rest.

Legend:
Experiment in all cases: NCI-60 one-dose screen, 48 h (100 = growth as untreated, 0 = no growth, -100 = all killed)
OVCAR-3 ovarian = tested on: OVCAR-3 ovarian
HS 578T breast = tested on: HS 578T breast
NCI/ADR-RES ovarian = tested on: NCI/ADR-RES ovarian
SK-MEL-2 melanoma = settings: 10 µM unless noted
EKVX NSCLC = settings: 10 µM unless noted
SN12C renal = settings: 10 µM unless noted
UO-31 renal = settings: 10 µM unless noted
TK-10 renal = settings: 10 µM unless noted
ACHN renal = settings: 10 µM unless noted
CAKI-1 renal = settings: 10 µM unless noted
A498 renal = settings: 10 µM unless noted
CCRF-CEM leukemia = settings: 10 µM unless noted
MOLT-4 leukemia = settings: 10 µM unless noted
SR leukemia = settings: 10 µM unless noted
RPMI-8226 leukemia = settings: 10 µM unless noted
OVCAR-8 ovarian = settings: 10 µM unless noted
OVCAR-5 ovarian = settings: 10 µM unless noted
OVCAR-4 ovarian = settings: 10 µM unless noted
SK-OV-3 ovarian = settings: 10 µM unless noted
IGROV1 ovarian = settings: 10 µM unless noted

Measured: growth

CC(=O)/C=C/c1ccc(N(C)Cc2ccc(C(C)(C)C)cc2)cc1
inactive: OVCAR-3 ovarian; 10 µM 101% | HS 578T breast; 10 µM 87.1% | NCI/ADR-RES ovarian; 10 µM 86.1%
active: OVCAR-3 ovarian; 100 µM -93.2% | HS 578T breast; 100 µM -33.3% | NCI/ADR-RES ovarian; 100 µM -60.1%

COc1ccc(C2Nc3nc(SC)nc(N)c3N=C3c4ccccc4CCC32)cc1 (stereo unspecified)
inactive: SK-MEL-2 melanoma 107% | EKVX NSCLC 58.5% | SN12C renal 109% | UO-31 renal 73.3% | TK-10 renal 158% | ACHN renal 103% | CAKI-1 renal 85.6% | A498 renal 48.8% | CCRF-CEM leukemia 47.8% | MOLT-4 leukemia 69.7% | SR leukemia 66% | RPMI-8226 leukemia 67.5% | OVCAR-8 ovarian 70.5% | OVCAR-5 ovarian 107% | OVCAR-4 ovarian 53.9% | SK-OV-3 ovarian 97% | IGROV1 ovarian 55.2% | OVCAR-3 ovarian; 10 µM unless noted 65.2% | HS 578T breast; 10 µM unless noted 97.1% | NCI/ADR-RES ovarian; 10 µM unless noted 56.2%

COc1cccc(C2C(C#N)=C(N)Oc3cc(OCCCCCC[P+](c4ccccc4)(c4ccccc4)c4ccccc4)ccc32)c1 (stereo unspecified)
inactive: UO-31 renal 39.2% | ACHN renal 18% | NCI/ADR-RES ovarian; 10 µM unless noted 85.2%
active: SK-MEL-2 melanoma -59.2% | EKVX NSCLC -0.839% | SN12C renal -31.4% | TK-10 renal -16.5% | CAKI-1 renal -8.91% | A498 renal -30% | CCRF-CEM leukemia 1.92% | MOLT-4 leukemia -15.8% | SR leukemia -48.8% | RPMI-8226 leukemia -36.4% | OVCAR-8 ovarian 1.01% | OVCAR-5 ovarian -2.3% | OVCAR-4 ovarian 2.58% | SK-OV-3 ovarian -33.5% | IGROV1 ovarian -55.8% | OVCAR-3 ovarian; 10 µM unless noted -81.3% | HS 578T breast; 10 µM unless noted -16.5%

O=C(CN1C(=O)S/C(=C\C(Cl)=C\c2ccccc2)C1=O)NCCCn1ccnc1
active: ACHN renal 5.51% | CCRF-CEM leukemia 5.11% | MOLT-4 leukemia 6.18% | SR leukemia 2.18% | RPMI-8226 leukemia 0.978% | IGROV1 ovarian 2.87% | OVCAR-3 ovarian; 10 µM unless noted 1.07%
inactive: SK-MEL-2 melanoma 38.2% | EKVX NSCLC 41.2% | SN12C renal 26.1% | UO-31 renal 48.7% | TK-10 renal 36.2% | CAKI-1 renal 50.5% | A498 renal 95.7% | OVCAR-8 ovarian 12.4% | OVCAR-5 ovarian 80.1% | OVCAR-4 ovarian 43.1% | SK-OV-3 ovarian 86% | HS 578T breast; 10 µM unless noted 51.7% | NCI/ADR-RES ovarian; 10 µM unless noted 81.2%

Cc1ccc(-c2nc(SCC(=O)c3ccc(C#N)cc3)[nH]c(=O)c2C#N)cc1
active: SR leukemia -40.6%
inactive: SK-MEL-2 melanoma 104% | EKVX NSCLC 113% | SN12C renal 108% | UO-31 renal 76.7% | TK-10 renal 99.7% | ACHN renal 96.1% | CAKI-1 renal 93.4% | A498 renal 105% | CCRF-CEM leukemia 114% | MOLT-4 leukemia 110% | RPMI-8226 leukemia 123% | OVCAR-8 ovarian 96.3% | OVCAR-5 ovarian 94.8% | OVCAR-4 ovarian 94.5% | SK-OV-3 ovarian 82.4% | IGROV1 ovarian 99.9% | OVCAR-3 ovarian; 10 µM unless noted 97.9% | HS 578T breast; 10 µM unless noted 113% | NCI/ADR-RES ovarian; 10 µM unless noted 101%

N=c1c2c(-c3ccccc3)c(-c3ccccc3)oc2ncn1NC(=O)c1cccnc1
inactive: SK-MEL-2 melanoma 111% | EKVX NSCLC 96.1% | SN12C renal 102% | UO-31 renal 75.9% | TK-10 renal 112% | ACHN renal 109% | CAKI-1 renal 93.8% | A498 renal 73.6% | CCRF-CEM leukemia 84% | MOLT-4 leukemia 89.9% | SR leukemia 77.7% | RPMI-8226 leukemia 97.5% | OVCAR-8 ovarian 97.7% | OVCAR-5 ovarian 109% | OVCAR-4 ovarian 101% | SK-OV-3 ovarian 99.2% | IGROV1 ovarian 95.7% | OVCAR-3 ovarian; 10 µM unless noted 111% | HS 578T breast; 10 µM unless noted 103% | NCI/ADR-RES ovarian; 10 µM unless noted 107%

C=CCN1C=CC(=O)[C@H](O[Si](C)(C)C(C)(C)C)[C@@H]1/C=C/c1ccccc1
active: SK-MEL-2 melanoma -57% [100 µM] | EKVX NSCLC -48% [100 µM] | SN12C renal -74% [100 µM] | UO-31 renal -73.4% [100 µM] | TK-10 renal -64.6% [100 µM] | ACHN renal -73.1% [100 µM] | CAKI-1 renal -72.5% [100 µM] | A498 renal -88.8% [100 µM] | CCRF-CEM leukemia -33.8% [100 µM] | MOLT-4 leukemia -30.4% [100 µM] | SR leukemia -25.6% [100 µM] | RPMI-8226 leukemia -16% [100 µM] | OVCAR-8 ovarian -47.1% [100 µM] | OVCAR-5 ovarian -82.8% [100 µM] | OVCAR-4 ovarian -84% [100 µM] | SK-OV-3 ovarian -87.6% [100 µM] | IGROV1 ovarian -56.3% [100 µM] | OVCAR-3 ovarian; 10 µM unless noted -73.5% [100 µM] | HS 578T breast; 10 µM unless noted -24.1% [100 µM] | NCI/ADR-RES ovarian; 10 µM unless noted -74.7% [100 µM]

CCCO/N=C/c1ccccn1
inactive: SK-MEL-2 melanoma 116% and 94.7% | EKVX NSCLC 108% and 96.8% | SN12C renal 94.1% and 108% | UO-31 renal 89.5% and 93% | TK-10 renal 112% and 89.3% | ACHN renal 104% and 100% | CAKI-1 renal 109% | A498 renal 101% and 117% | CCRF-CEM leukemia 80.9% and 105% | MOLT-4 leukemia 124% and 102% | SR leukemia 93.4% | RPMI-8226 leukemia 101% | OVCAR-8 ovarian 103% and 107% | OVCAR-5 ovarian 106% and 100% | OVCAR-4 ovarian 97.4% | SK-OV-3 ovarian 101% and 89.7% | IGROV1 ovarian 107% and 101% | OVCAR-3 ovarian; 10 µM unless noted 105% and 113% | HS 578T breast; 10 µM unless noted 102% and 104% | NCI/ADR-RES ovarian; 10 µM unless noted 101% and 99.5%

Fc1ccc(NC(c2ccc(F)cc2)C2CCN(CCCCc3ccccc3)CC2)cc1 (stereo unspecified)
active: CCRF-CEM leukemia 8.3% | MOLT-4 leukemia 4.36% | SR leukemia -40.5% | RPMI-8226 leukemia -17.6% | OVCAR-8 ovarian -21.9%
inactive: SK-MEL-2 melanoma 69.6% | EKVX NSCLC 52.9% | SN12C renal 29% | UO-31 renal 38.8% | TK-10 renal 49% | ACHN renal 53.8% | CAKI-1 renal 49.1% | A498 renal 17.2% | OVCAR-5 ovarian 59.1% | OVCAR-4 ovarian 50.6% | SK-OV-3 ovarian 64.6% | IGROV1 ovarian 55.9% | OVCAR-3 ovarian; 10 µM unless noted 34% | HS 578T breast; 10 µM unless noted 71.7% | NCI/ADR-RES ovarian; 10 µM unless noted 49.5%

N#C/C(=N\Nc1ccc(Cl)cc1)C(=O)Nc1cc(-c2ccccc2)nn1-c1ccccc1
inactive: SK-MEL-2 melanoma 10.5% | EKVX NSCLC 24.4% | UO-31 renal 47.1% | TK-10 renal 28.6% | ACHN renal 33.9% | CAKI-1 renal 21.5% | CCRF-CEM leukemia 15.3% | MOLT-4 leukemia 26.1% | SR leukemia 89.4% | OVCAR-8 ovarian 25.6% | OVCAR-5 ovarian 81.6% | OVCAR-4 ovarian 36.8% | SK-OV-3 ovarian 26.4% | IGROV1 ovarian 19.9% | OVCAR-3 ovarian; 10 µM unless noted 15.4% | HS 578T breast; 10 µM unless noted 47% | NCI/ADR-RES ovarian; 10 µM unless noted 29.7%
active: SN12C renal 0.137% | A498 renal 3.5% | RPMI-8226 leukemia 1.81%

CCC(=C(c1ccc(OCCCN(C)C)cc1)c1ccc(OCCCN(C)C)cc1)c1ccc(Cl)cc1
active: SK-MEL-2 melanoma -72.1% | EKVX NSCLC -86.8% | SN12C renal -94.1% | UO-31 renal -93.6% | TK-10 renal -85.2% | ACHN renal -95.8% | CAKI-1 renal -96.1% | A498 renal -86.3% | CCRF-CEM leukemia -67.9% | MOLT-4 leukemia -61.9% | SR leukemia -48.2% | RPMI-8226 leukemia -55.4% | OVCAR-8 ovarian -76.3% | OVCAR-5 ovarian -89.3% | OVCAR-4 ovarian -85.8% | SK-OV-3 ovarian -88.2% | IGROV1 ovarian -84.9% | OVCAR-3 ovarian; 10 µM unless noted -84.6% | HS 578T breast; 10 µM unless noted -77.4% | NCI/ADR-RES ovarian; 10 µM unless noted -84.9%

Cc1nc(-n2[nH]c(=O)ccc2=O)sc1N=Nc1ccccc1
inactive: SK-MEL-2 melanoma 108% | EKVX NSCLC 96.5% | SN12C renal 97.7% | UO-31 renal 84.1% | TK-10 renal 121% | ACHN renal 99.5% | CAKI-1 renal 91.5% | A498 renal 105% | CCRF-CEM leukemia 100% | MOLT-4 leukemia 99.4% | SR leukemia 105% | RPMI-8226 leukemia 100% | OVCAR-8 ovarian 103% | OVCAR-5 ovarian 100% | OVCAR-4 ovarian 104% | SK-OV-3 ovarian 103% | IGROV1 ovarian 95.5% | OVCAR-3 ovarian; 10 µM unless noted 114% | HS 578T breast; 10 µM unless noted 95.5% | NCI/ADR-RES ovarian; 10 µM unless noted 108%

O=C(NNc1ccccc1)C1CCCN1 (stereo unspecified)
inactive: SK-MEL-2 melanoma 87.5% | EKVX NSCLC 69.4% | SN12C renal 85.4% | UO-31 renal 33% | TK-10 renal 84.6% | ACHN renal 20% | CAKI-1 renal 13.5% | A498 renal 103% | CCRF-CEM leukemia 46.7% | MOLT-4 leukemia 44.3% | SR leukemia 105% | RPMI-8226 leukemia 78.7% | OVCAR-8 ovarian 86.7% | OVCAR-5 ovarian 69.7% | OVCAR-4 ovarian 64.5% | SK-OV-3 ovarian 80.6% | IGROV1 ovarian 75.1% | OVCAR-3 ovarian; 10 µM unless noted 88.8% | HS 578T breast; 10 µM unless noted 93% | NCI/ADR-RES ovarian; 10 µM unless noted 84.1%

O=C(Nc1ccc2ccccc2c1)c1cc2ccccc2cc1O
active: OVCAR-3 ovarian; 10 µM unless noted -0.789%
inactive: SK-MEL-2 melanoma 79.3% | EKVX NSCLC 99.7% | SN12C renal 89.2% | UO-31 renal 58.8% | TK-10 renal 103% | ACHN renal 89.2% | CAKI-1 renal 87.1% | A498 renal 90.4% | CCRF-CEM leukemia 75% | MOLT-4 leukemia 82.2% | SR leukemia 82% | RPMI-8226 leukemia 49.9% | OVCAR-8 ovarian 102% | OVCAR-5 ovarian 98.8% | OVCAR-4 ovarian 82.9% | SK-OV-3 ovarian 94.3% | IGROV1 ovarian 59.8% | HS 578T breast; 10 µM unless noted 105% | NCI/ADR-RES ovarian; 10 µM unless noted 87.6%
